From PubChem BioAssay AID731 (The Scripps Research Institute Molecular Screening Center, 2007)
The campaign covered roughly 200,000 compounds. About 520 (0.26%) were called active. The sample holds actives, similar compounds and a random draw of the others, so the mix is not that of the screen. Values without a mark were called inactive. Rule as the data show it: active = activation above about 23%; inactive = the rest.

target: Peroxisome proliferator-activated receptor gamma (Homo sapiens) (UniProt P37231); assay: enhancers of SRC-3 binding to PPARgamma – biochemical, primary screen (AID 731); settings: biochemical PPARgamma/SRC-3 coactivator recruitment assay; at 8 µM; active compounds read high;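 also: 0% = DMSO and 100% = reference agonist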
Sequence (P37231 whole entry, looked up): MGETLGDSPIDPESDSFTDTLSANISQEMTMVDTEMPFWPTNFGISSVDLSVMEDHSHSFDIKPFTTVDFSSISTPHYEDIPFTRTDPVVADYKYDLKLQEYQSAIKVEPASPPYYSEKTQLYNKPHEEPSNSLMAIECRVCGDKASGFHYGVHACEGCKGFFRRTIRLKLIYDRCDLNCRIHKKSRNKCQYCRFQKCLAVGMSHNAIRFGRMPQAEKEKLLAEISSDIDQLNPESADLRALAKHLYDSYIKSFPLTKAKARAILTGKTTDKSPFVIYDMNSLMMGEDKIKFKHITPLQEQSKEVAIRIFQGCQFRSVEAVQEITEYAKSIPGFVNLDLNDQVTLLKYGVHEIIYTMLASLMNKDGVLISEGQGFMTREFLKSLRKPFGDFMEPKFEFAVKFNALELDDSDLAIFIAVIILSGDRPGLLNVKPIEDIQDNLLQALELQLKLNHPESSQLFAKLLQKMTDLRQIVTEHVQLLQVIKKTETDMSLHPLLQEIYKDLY

Structure (SMILES) | activation
Cc1ccc(NC(=O)c2sc3nc(N)c(C#N)cc3c2N)cc1 | 1.84%
CCS(=O)(=O)Nc1cccc(-c2cc(-c3ccccc3)c3cc(C)ccc3n2)c1 | -3.81%
Cc1ccc2cc(C#N)c(NCCNC(=S)NCCCN3CCOCC3)nc2c1 | 1.37%
CSCc1ccc(C(=O)Nc2cc(C)cc(C)c2)cc1 | -4.38%
COC(=O)Cc1ccc(NC(=S)NCc2ccco2)cc1 | -0.79%
CCOC(=O)c1c(C)nc2c(c1C)c(=O)oc1ccccc12 | 15.5%
CCc1cc(C(=O)OC)c(NC(=O)CC2Sc3ccc(C(F)(F)F)cc3NC2=O)s1 (stereo not given) | -4.95%
Cn1c(=O)cc(SCC(=O)N2CCCC2)c2cc(Cl)ccc21 | 39.3% (active)
Cc1ccc(C(=O)N/C(=C\c2ccco2)C(=O)N2CCSCC2)cc1C | -0.93%
CN(Cc1cccc2ncccc12)C(=O)CC1C(=O)NCCN1Cc1ccc(F)cc1 (stereo not given) | -0.7%
CNC(=S)N1N=C(c2ccccc2)CC1c1ccc(Br)cc1 (stereo not given) | 34.4% (active)
O=C(/C=C/Nc1ccccc1)c1cnc(-c2ccccc2)s1 | -4.1%
Cc1nc(SCC(=O)N2CC(=O)Nc3ccccc32)c2c(C)c(C)sc2n1 | 7.47%
COC(C(=O)Nc1ccc(C(C)=O)cc1)c1ccccc1 (stereo not given) | -2.12%
COc1ccc(OCC(=O)Nc2ccc(N3CCC(C)CC3)cc2)cc1 | 1.65%
Cc1cccc(OCc2ccc(C(=O)Nc3ccc(F)cc3)cc2)c1 | -4.26%
Cc1nc2ccccc2cc1OCc1ccc(F)cc1 | 4.08%
COc1ccc(C(CC(=O)Nc2ccc(C)cc2)NC(=O)C(F)(F)F)cc1 (stereo not given) | 1.26%
O=C(C1CCN(C2CCN(Cc3ccc4cc(F)ccc4n3)CC2)CC1)N1CCCC1 | 3.24%
Cc1ccc(CN(C)CC(=O)Nc2cccc([N+](=O)[O-])c2)o1 | -1.37%
O=C(NCc1ccco1)C(=O)c1cn(CC(=O)N2CCCCCC2)c2ccccc12 | 4.6%
CN1CCC(OC(=O)COc2ccc(Cl)cc2Cl)CC1 | -2.65%

Structure (SMILES) | activation
COc1ccc(/C(O)=C2/C(=O)C(=O)N(c3nc(C)c(C)s3)C2c2ccco2)cc1 (stereo not given) | 32.8% (active)
COc1ccc(-c2nnco2)cc1OC | -2.7%
CCc1nnc(NS(=O)(=O)c2ccc(NS(=O)(=O)c3ccccc3)cc2)s1 | -4.6%
O=[N+]([O-])c1ccc(Sc2n[nH]c(-c3ccco3)n2)nc1 | 2.58%
CC(=O)c1sc2nc(SCC(=O)N3CCCCC3)[nH]c(=O)c2c1C | 32.9% (active)
Cc1nc2ccccn2c1C(=O)NN=C1CCN(C)CC1 | -4.87%
CCOC(=O)c1ccc(COC(=O)CCc2nc(-c3ccccc3)c(-c3ccccc3)o2)cc1 | -0.63%
O=C(/C=C/c1cn(-c2ccccc2)nc1-c1ccc2c(c1)OCCO2)NCCCN1CCOCC1 | 5.25%
CCOc1ccc(NC(=O)CSc2nc3ccccc3c(=O)n2Cc2cccs2)cc1 | -1%
Cc1c(Cc2ccccc2)c(=O)oc2cc(OCC(N)=O)ccc12 | 1.07%
CCc1nnc(NC(=O)[C@@H](NC(=O)c2cccc(C)c2)C(C)C)s1 | -2.92%
Cn1c(-c2sccc2OCc2cccc(C(F)(F)F)c2)n[nH]c1=S | 4.56%
O=C(NCc1ccco1)c1cc(-c2cccnc2)nc2ccc(Cl)cc12 | 7.42%
O=C(Oc1ccccc1)Oc1ccc2c(c1)oc(=O)c1ccccc12 | 57.2% (active)
NS(=O)(=O)c1ccc(CCNC(=O)c2ccc([N+](=O)[O-])cc2[N+](=O)[O-])cc1 | 6.7%
Cc1cccc(OP(=O)(Nc2c(C)n(C)n(-c3ccccc3)c2=O)Oc2cccc(C)c2)c1 | 2.47%
COC(=O)CCc1sc(Nc2ccc(Br)cc2)nc1-c1ccc(OC)cc1 | 4.66%
Cc1ccc(N2C(=O)C3C(c4ccccc4)(C2=O)C3(c2ccccc2)c2ccccc2)cc1 (stereo not given) | -5.3%
CCOC(=O)C1CCN(C(=O)CSc2cc(=O)n(C)c3ccccc23)CC1 | 63.4% (active)
Cc1nc(N2CCOCC2)c2c(C)c(C(=O)Nc3ccc(C(F)(F)F)cc3)sc2n1 | 6.42%
COc1cc(C(=S)N2CCOCC2)cc(OC)c1OC(=O)c1cc([N+](=O)[O-])cc([N+](=O)[O-])c1 | 1.22%
CC(C)Cn1c(N2CCN(C(=O)/C=C/c3ccccc3)CC2)nc2ccccc21 | 9.26%

Structure (SMILES) | activation
CC1c2nc3ccccc3n2C(CC(=O)NCCCN2CCOCC2)C(=O)N1Cc1ccccc1 (stereo not given) | -3.13%
c1ccc(Cc2cc[n+](Cc3ccccc3)cc2)cc1 | 1.56%
CC(=O)n1cc([C@@H]2C=C(C(=O)N3CCN(Cc4ccc5c(c4)OCO5)CC3)O[C@H](OCc3ccc(CO)cc3)C2)c2ccccc21 | -1.58%
Fc1ccc(COc2cccc(-c3n[nH]c(=S)o3)c2)cc1 | 29.3% (active)
COc1cc(C(=S)N2CCOCC2)ccc1O | 6.53%
O=C(CCc1nnc(CCCCc2ccccc2)o1)NC(c1cccnc1)C(F)(F)F (stereo not given) | 0.98%
Cn1c(=O)cc(SCC(=O)N2CCN(C(=O)c3ccco3)CC2)c2ccccc21 | 82.2% (active)
Cc1cccc2cc(C#N)c(N3CCCC3)nc12 | -13.8%
CC(=O)Cc1nsc(NC(=O)c2ccc(Cl)cc2Cl)n1 | -0.15%
COc1cc(NS(=O)(=O)c2ccc(NC(=O)c3ccc(S(=O)(=O)N4CCCCC4)cc3)cc2)ncn1 | -0.22%
N/C(=N\OC(=O)c1ccc([N+](=O)[O-])cc1)c1ccccn1 | -2.22%
COc1ccc(C2CC(c3ccccc3)=NN2C(=O)COC(=O)COc2ccccc2)cc1 (stereo not given) | -0.96%
Cc1cc(O)c(NC(=O)c2ccc(C)c([N+](=O)[O-])c2)cc1C | -0.67%
CCc1nnc(NS(=O)(=O)c2ccc(NC(=S)NC(=O)c3cccs3)cc2)s1 | 2.44%
COc1ccc(OC)c(CNC(=O)c2cc(=O)[nH]c3ccc(S(=O)(=O)N4CCCC4)cc23)c1 | 1.02%
CCCCn1nc(C(=O)Nc2ccc(S(=O)(=O)Nc3ncccn3)cc2)c2ccccc2c1=O | 2.84%
COCCN(C(=O)CCC(=O)Nc1nccs1)C(C(=O)NC(C)(C)C)c1ccc(Cl)cc1 (stereo not given) | 8.27%
[O-][n+]1onc2c1CCc1[nH]c(-c3ccccc3)nc1-2 | 0.76%
CCOc1ccc(/C=N/NC(=O)C(C)Sc2ccccn2)cc1OCC (stereo not given) | 4.85%
Cc1cc(C(=O)CSc2nc(N)cc(=O)[nH]2)c(C)n1CCc1ccc(Cl)cc1 | 5.4%
O=C(NCc1ccccc1)C1=C[C@@H](C2CCCCC2)C[C@@H](OCc2ccc(CO)cc2)O1 | -1.47%
